# In the supplement of paper PMC6411743:
# ± gives the standard deviation of the averaged measurements. Of roughly 6,500 targets only a part is listed; those with the largest changes were picked by preference.
# Tests used:
# Assay in all cases: NP40-soluble protein abundance relative to vehicle (solubility fold change) (ratio); higher = more soluble protein in presence of ATP
# [1] = target: A0A075B6F5|F5GXR6|Q8IUG5|Q8IUG5-2 (UniProt Q8IUG5)
# Summary of the method: (§1)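 Values are fold changes against the detergent-processed vehicle, based on vsn-normalised intensities. Jurkat crude lysate was treated at eight concentrations from 0.1 to 10 mM (10 min at room temperature, then 3 min at 37 °C), solubilised with 0.8% NP40 and benzonase, ultracentrifuged and analysed by TMT-labelled LC-MS/MS over three independent experiments.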
# A0A087WTM7|P04114 = A0A087WTM7|P04114 (UniProt P04114)
# Summary of the method: as §1
# A0A087WV29|Q9H0A0 = target: T1, A0A087WV29|Q9H0A0 (UniProt Q9H0A0)
# T1 sequence (whole entry): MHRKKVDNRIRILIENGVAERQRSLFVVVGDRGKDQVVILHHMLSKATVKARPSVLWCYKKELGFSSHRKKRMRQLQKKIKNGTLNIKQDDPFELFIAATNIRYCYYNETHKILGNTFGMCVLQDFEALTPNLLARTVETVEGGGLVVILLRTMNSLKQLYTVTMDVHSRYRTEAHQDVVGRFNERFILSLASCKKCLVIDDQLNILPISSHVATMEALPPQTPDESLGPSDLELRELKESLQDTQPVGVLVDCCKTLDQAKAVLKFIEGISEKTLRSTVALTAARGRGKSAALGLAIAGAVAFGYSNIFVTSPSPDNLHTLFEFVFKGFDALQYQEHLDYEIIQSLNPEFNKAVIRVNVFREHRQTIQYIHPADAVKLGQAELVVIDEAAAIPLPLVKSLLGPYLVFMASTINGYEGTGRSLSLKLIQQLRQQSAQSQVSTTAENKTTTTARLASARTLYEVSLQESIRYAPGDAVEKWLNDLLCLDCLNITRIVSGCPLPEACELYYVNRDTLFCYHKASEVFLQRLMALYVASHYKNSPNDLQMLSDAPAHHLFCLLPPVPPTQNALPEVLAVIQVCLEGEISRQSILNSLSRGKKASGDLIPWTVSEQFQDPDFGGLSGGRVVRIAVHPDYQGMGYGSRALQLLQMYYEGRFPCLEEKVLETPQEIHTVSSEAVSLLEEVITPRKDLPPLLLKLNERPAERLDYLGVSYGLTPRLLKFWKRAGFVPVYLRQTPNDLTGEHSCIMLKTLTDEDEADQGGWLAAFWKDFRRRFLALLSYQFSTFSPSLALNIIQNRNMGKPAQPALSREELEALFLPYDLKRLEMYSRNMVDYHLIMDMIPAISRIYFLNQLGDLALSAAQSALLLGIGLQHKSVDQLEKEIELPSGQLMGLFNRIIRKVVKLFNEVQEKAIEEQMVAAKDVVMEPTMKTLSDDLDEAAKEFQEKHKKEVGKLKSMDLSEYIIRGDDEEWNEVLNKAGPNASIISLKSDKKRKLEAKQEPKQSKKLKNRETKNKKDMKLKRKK
# Summary of the method: as §1
# [2] = target: T2, A0A087WVA8|Q8IWB9|Q8IWB9-2 (UniProt Q8IWB9)
# T2 sequence (whole entry): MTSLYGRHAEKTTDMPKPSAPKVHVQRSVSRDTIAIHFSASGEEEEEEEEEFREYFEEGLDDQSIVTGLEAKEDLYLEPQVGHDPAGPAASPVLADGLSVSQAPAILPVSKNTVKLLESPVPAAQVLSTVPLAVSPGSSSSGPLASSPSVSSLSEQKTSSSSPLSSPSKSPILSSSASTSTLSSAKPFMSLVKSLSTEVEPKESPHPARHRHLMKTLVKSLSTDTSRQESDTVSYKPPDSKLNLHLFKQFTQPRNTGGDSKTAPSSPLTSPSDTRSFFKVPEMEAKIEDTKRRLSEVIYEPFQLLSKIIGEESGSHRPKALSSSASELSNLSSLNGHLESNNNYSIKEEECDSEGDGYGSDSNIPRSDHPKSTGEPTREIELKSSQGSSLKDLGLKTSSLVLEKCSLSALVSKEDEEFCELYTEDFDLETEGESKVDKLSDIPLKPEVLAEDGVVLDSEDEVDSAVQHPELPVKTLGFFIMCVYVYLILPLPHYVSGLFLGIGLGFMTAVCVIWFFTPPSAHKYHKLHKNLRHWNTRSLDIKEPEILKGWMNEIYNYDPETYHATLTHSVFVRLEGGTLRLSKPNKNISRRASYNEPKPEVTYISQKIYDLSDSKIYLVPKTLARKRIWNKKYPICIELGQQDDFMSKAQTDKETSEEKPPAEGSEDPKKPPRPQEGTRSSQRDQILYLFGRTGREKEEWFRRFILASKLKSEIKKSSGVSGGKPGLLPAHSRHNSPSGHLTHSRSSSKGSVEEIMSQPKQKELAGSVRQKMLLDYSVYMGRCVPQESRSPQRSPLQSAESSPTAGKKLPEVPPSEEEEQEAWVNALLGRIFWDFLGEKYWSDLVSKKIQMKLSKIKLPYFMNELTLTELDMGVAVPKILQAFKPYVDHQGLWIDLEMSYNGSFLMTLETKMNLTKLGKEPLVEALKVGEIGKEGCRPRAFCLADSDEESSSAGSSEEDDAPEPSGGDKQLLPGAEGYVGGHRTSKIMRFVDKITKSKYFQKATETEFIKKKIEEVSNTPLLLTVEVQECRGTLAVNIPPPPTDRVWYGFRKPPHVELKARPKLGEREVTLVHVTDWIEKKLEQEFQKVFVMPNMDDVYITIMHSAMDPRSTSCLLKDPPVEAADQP
# Summary of the method: as §1
# A0A087WWP8 = A0A087WWP8 (UniProt Q5VWQ0)
# Summary of the method: as §1
# Sequence of A0A087WTM7|P04114 (P04114 whole entry, one chain of several): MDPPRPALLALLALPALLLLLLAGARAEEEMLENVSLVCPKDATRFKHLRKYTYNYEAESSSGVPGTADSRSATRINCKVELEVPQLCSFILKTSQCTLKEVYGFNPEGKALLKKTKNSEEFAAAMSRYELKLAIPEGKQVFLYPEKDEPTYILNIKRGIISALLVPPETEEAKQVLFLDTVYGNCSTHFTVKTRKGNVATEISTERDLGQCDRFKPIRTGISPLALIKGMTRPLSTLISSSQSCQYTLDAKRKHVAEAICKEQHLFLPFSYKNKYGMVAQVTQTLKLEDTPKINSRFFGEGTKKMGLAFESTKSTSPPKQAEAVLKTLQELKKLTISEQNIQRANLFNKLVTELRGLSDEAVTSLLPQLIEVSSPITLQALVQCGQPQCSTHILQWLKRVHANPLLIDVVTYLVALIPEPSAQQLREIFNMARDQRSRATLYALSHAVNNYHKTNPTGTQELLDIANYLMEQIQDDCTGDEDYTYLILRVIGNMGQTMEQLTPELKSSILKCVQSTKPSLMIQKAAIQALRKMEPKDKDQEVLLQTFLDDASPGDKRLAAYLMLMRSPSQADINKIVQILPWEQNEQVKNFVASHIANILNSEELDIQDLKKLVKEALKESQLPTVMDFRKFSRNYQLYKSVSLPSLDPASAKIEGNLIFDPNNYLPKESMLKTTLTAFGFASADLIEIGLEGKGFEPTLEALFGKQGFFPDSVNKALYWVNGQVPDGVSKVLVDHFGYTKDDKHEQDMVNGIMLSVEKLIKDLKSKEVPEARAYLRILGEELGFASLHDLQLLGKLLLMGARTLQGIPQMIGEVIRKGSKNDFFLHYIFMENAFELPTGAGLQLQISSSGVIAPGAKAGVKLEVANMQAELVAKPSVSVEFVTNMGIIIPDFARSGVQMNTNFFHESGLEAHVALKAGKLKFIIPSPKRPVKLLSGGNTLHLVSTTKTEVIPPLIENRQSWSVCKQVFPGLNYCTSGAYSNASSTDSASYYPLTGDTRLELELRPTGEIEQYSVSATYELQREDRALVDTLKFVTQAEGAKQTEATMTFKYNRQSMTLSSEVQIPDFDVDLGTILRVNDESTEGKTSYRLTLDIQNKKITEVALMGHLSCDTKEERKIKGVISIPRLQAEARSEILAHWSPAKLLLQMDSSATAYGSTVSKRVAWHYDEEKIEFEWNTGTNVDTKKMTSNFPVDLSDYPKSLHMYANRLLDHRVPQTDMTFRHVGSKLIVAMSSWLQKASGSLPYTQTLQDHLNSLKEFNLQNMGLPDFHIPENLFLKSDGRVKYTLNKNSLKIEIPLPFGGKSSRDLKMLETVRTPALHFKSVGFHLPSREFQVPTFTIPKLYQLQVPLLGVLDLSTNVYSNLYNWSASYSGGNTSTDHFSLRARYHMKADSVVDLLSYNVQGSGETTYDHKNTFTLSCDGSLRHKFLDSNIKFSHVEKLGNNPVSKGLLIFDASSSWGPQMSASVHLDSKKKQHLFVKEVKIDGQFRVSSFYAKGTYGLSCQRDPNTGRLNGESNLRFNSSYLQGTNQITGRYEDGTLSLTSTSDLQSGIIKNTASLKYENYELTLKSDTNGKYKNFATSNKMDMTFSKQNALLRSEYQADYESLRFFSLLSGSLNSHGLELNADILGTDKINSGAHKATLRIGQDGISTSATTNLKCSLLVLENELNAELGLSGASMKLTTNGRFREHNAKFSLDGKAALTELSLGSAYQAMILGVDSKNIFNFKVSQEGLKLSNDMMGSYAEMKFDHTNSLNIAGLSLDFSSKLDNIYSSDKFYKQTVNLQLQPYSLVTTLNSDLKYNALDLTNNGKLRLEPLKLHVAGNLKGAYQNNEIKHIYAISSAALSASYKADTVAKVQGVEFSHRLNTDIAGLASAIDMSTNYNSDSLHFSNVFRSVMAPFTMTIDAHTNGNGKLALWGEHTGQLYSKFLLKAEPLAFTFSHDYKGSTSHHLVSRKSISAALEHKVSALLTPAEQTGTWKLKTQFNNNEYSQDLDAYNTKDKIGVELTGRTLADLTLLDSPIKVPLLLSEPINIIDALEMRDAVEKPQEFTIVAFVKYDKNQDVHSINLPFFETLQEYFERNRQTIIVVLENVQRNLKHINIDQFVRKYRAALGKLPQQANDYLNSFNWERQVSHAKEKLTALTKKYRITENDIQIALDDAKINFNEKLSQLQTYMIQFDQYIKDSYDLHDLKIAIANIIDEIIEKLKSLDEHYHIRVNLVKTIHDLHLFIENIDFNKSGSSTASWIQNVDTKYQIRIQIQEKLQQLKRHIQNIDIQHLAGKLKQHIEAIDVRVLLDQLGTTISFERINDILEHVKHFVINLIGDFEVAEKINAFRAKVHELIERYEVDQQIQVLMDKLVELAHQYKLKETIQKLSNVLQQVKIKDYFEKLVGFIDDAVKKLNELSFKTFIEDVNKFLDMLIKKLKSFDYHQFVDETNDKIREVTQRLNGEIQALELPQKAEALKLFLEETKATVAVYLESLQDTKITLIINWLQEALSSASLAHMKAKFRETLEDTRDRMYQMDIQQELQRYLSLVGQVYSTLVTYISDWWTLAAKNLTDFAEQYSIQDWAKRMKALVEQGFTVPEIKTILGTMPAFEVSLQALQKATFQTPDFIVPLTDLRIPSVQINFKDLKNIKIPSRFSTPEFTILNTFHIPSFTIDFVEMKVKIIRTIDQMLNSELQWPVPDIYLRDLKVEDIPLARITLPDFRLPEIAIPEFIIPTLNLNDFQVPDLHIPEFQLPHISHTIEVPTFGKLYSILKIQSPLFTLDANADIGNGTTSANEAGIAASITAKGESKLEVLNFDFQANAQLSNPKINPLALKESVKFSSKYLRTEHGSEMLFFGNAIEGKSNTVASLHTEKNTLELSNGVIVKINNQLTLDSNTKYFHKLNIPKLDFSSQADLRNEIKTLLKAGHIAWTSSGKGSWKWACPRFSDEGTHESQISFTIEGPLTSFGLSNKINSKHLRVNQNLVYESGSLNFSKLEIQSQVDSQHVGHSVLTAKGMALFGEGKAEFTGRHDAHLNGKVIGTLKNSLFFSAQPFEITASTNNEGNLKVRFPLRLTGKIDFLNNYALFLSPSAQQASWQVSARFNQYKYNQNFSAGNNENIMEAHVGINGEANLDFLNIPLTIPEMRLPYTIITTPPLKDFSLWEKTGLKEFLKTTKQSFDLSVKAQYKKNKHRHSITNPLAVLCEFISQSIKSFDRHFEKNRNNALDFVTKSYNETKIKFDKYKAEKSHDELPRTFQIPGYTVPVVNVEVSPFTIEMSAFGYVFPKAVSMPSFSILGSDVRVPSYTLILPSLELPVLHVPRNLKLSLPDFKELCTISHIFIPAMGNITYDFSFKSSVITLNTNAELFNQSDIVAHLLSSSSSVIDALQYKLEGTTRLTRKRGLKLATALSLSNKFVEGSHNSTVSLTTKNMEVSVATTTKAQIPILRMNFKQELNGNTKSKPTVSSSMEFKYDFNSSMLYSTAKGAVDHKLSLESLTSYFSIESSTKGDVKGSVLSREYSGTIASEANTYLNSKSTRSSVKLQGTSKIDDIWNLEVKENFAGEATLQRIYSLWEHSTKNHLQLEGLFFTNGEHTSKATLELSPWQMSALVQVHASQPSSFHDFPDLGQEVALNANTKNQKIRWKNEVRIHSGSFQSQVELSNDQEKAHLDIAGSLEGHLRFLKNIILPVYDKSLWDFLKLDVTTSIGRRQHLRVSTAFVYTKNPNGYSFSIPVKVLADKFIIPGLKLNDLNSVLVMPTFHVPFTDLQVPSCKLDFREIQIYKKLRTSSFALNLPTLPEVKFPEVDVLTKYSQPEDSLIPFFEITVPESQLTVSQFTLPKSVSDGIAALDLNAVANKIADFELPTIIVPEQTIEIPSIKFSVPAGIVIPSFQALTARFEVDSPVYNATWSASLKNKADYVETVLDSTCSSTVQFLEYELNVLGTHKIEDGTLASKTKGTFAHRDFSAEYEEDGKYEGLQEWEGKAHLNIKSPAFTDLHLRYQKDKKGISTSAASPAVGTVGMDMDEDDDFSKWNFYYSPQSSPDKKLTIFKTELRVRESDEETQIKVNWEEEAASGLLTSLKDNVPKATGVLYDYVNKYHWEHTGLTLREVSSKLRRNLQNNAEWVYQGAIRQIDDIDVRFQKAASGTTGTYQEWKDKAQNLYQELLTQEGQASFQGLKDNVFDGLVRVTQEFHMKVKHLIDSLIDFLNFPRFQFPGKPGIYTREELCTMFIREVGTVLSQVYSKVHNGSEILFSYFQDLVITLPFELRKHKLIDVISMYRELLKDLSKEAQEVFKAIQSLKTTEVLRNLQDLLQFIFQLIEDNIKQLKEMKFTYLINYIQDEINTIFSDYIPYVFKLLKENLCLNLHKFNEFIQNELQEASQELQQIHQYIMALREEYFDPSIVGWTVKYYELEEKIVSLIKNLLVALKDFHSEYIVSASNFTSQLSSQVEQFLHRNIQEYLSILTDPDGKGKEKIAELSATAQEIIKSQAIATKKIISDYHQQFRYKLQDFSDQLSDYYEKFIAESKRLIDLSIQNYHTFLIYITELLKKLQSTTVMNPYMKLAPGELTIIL
compound,measurement,setting,value
Nc1ncnc2c1ncn2[C@@H]1O[C@H](COP(=O)(O)OP(=O)(O)OP(=O)(O)O)[C@@H](O)[C@H]1O [adenosine triphosphate],NP40-soluble protein abundance,[1]; concentration: 1mM,0.986 ± 0.023
same,NP40-soluble protein abundance,[1]; concentration: 2mM,0.927 ± 0.014
same,NP40-soluble protein abundance,[1]; concentration: 4mM,1.1 ± 0.016
same,NP40-soluble protein abundance,[1]; concentration: 6mM,1.06 ± 0.022
same,NP40-soluble protein abundance,[1]; concentration: 8mM,1.14 ± 0.13
same,NP40-soluble protein abundance,[1]; concentration: 10mM,1.18 ± 0.18
same,NP40-soluble protein abundance,A0A087WTM7|P04114; concentration: 1mM,1.09 ± 0.039
same,NP40-soluble protein abundance,A0A087WTM7|P04114; concentration: 2mM,1.05 ± 0.029
same,NP40-soluble protein abundance,A0A087WTM7|P04114; concentration: 4mM,0.98 ± 0.11
same,NP40-soluble protein abundance,A0A087WTM7|P04114; concentration: 6mM,0.965 ± 0.086
same,NP40-soluble protein abundance,A0A087WTM7|P04114; concentration: 8mM,0.976 ± 0.082
same,NP40-soluble protein abundance,A0A087WTM7|P04114; concentration: 10mM,0.989 ± 0.074
same,NP40-soluble protein abundance,A0A087WV29|Q9H0A0; concentration: 1mM,1.2 ± 0.1
same,NP40-soluble protein abundance,A0A087WV29|Q9H0A0; concentration: 2mM,1.37 ± 0.1
same,NP40-soluble protein abundance,A0A087WV29|Q9H0A0; concentration: 4mM,1.59 ± 0.11
same,NP40-soluble protein abundance,A0A087WV29|Q9H0A0; concentration: 6mM,1.69 ± 0.18
same,NP40-soluble protein abundance,A0A087WV29|Q9H0A0; concentration: 8mM,2.15 ± 0.14
same,NP40-soluble protein abundance,A0A087WV29|Q9H0A0; concentration: 10mM,2.32 ± 0.22
same,NP40-soluble protein abundance,[2]; concentration: 1mM,1.02 ± 0.043
same,NP40-soluble protein abundance,[2]; concentration: 2mM,0.975 ± 0.072
same,NP40-soluble protein abundance,[2]; concentration: 4mM,0.984 ± 0.062
same,NP40-soluble protein abundance,[2]; concentration: 6mM,0.982 ± 0.024
same,NP40-soluble protein abundance,[2]; concentration: 8mM,0.973 ± 0.07
same,NP40-soluble protein abundance,[2]; concentration: 10mM,0.993 ± 0.052
same,NP40-soluble protein abundance,A0A087WWP8; concentration: 1mM,1.48 ± 0.058
same,NP40-soluble protein abundance,A0A087WWP8; concentration: 2mM,1.53 ± 0.045
same,NP40-soluble protein abundance,A0A087WWP8; concentration: 4mM,1.61 ± 0.043
